Measurements as given in PubChem BioAssay AID1006 (Sanford-Burnham Center for Chemical Genomics, 2008).
Out of some 200,000 compounds screened, about 3,000 (1.5%) were called active. Only a selection was taken, and actives are over-represented in it overall. Values without a mark were called inactive.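 The calls were made as follows: active = inhibition above about 50% when tested at 10 µM (limit read from the data); inactive = the rest.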

target: Luciferin 4-monooxygenase (Photinus pyralis) (UniProt P08659); assay: firefly luciferase enzyme inhibitors, primary screen, artefact control for luciferase-based inhibitor screens, biochemical, luminescence, ATPLite (AID 1006); details: 10 min, at 10 µM, stronger effect = higher value
Sequence (P08659 whole entry, looked up): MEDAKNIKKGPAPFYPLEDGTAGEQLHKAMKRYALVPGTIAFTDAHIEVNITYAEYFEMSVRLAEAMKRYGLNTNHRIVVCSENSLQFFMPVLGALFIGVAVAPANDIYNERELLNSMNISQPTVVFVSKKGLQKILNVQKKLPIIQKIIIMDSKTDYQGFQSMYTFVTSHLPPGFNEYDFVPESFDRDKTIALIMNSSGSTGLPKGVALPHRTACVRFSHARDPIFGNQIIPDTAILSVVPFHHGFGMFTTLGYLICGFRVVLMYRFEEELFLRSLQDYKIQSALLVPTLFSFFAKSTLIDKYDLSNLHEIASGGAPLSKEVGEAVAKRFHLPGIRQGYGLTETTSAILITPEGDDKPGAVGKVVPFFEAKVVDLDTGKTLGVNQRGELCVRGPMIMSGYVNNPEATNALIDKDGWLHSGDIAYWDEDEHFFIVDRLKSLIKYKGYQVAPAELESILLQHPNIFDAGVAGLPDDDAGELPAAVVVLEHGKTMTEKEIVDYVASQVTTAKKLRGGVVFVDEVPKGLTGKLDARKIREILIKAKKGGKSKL

SMILES | inhibition
CC(=O)Oc1ccc(C(=O)Nc2nccs2)cc1 | 54.1% (active)
C=CCN(CC=C)C(=O)CN1C(=O)c2ccccc2C1=O | -5%
O=C(NCCc1ccc(F)cc1)c1n[nH]c2ccccc12 | 14.4%
COc1cccc(N(CC(=O)Nc2cccc(N(C)S(C)(=O)=O)c2)S(C)(=O)=O)c1 | -3.8%
CCC1C=C(c2ccccc2)C=CN=C1N(CC)CC (stereo not given) | -5%
CC(C)CC(=O)N/C(N)=N/c1nc2ccccc2s1 | 63.5% (active)
CN(CCN1CCOCC1)Cc1nc(-c2ccc3c(c2)OCO3)no1 | -5.1%
CSc1nc2ccc(NC(=O)c3c(F)cccc3F)cc2s1 | 12.4%
COc1ccccc1CNC(=O)c1ccc(SC)cc1OC | -4.7%
O=c1c2c(nc3n1CCCCC3)sc1c(O)cccc12 | 60.4% (active)
O=C1CC(c2ccccc2)=NN1c1ccc([N+](=O)[O-])cc1 | -2.5%
CC1=C[C@H]2Cc3cc(C)cc(C)c3S(=O)(=O)[C@@H]2C=C1 | -5.9%
COc1cccc(OCC(=O)Nc2ccccc2C(N)=O)c1 | 59.2% (active)
O=C(O)Cc1sc(-c2ccccc2)nc1-c1cccs1 | 6.8%
CC(NC(=S)NC1CCCCC1)C(c1ccccc1)N1CCOCC1 (stereo not given) | -6%
O=C1OC(c2ccc(Cl)cc2)=N/C1=C\c1cccnc1 | -3.3%
Cc1cc(C)nc(NC(=O)c2cccc([N+](=O)[O-])c2)c1 | 0.2%
COc1cccc(C(=O)NCCSc2ccc(Br)cc2)c1 | 2.1%
CC(=O)Nc1ccc(S(=O)(=O)NCC(=O)OCc2cc(=O)oc3ccc4ccccc4c23)cc1 | -3.3%
COc1ccc(OC)c(S(=O)(=O)Nc2cccc(-c3ccc4nncn4n3)c2)c1 | -2.6%
Cc1cccc(C)c1-n1c(C)cc(/C=C2\C(=O)NN(c3ccccc3)C2=O)c1C | 13.6%
O=c1[nH]c(CCl)nc2cc(-c3ccc(Cl)cc3)sc12 | 93.3% (active)
COc1ccc(/C=N/NC(=O)c2ccccc2)cc1OS(=O)(=O)c1ccccc1 | -2.1%
Cc1ccc(NC(=O)C2(N3CCC3=O)CCCCC2)cc1 | -9%
CCC(=O)Nc1cccc(NC(=O)c2cccnc2)c1 | -0.5%
CCOc1ccc(C(CC(=O)O)NC(=O)C23CC4CC(CC(C4)C2)C3)cc1OC (stereo not given) | -3.9%
O=C(CCc1ccccc1)NNC(=O)c1ccc(Br)cc1 | -1.3%
CC1CN(C(=S)SCC(=O)c2ccccc2)CC(C)O1 (stereo not given) | 4.3%
N=c1oc2ccccc2cc1C(=O)N/N=C/c1ccccc1 | 56.7% (active)
c1csc(-c2nc(-c3ccncc3)no2)c1 | 17.7%
